TEAD-YAP block – TEAD-YAP interaction inhibition; HEK-TIYL cells, TEAD-Gal4/YAP UAS-luciferase luminescence; inhibition, % at 9.12 µM; 1.4% of 640,000 active; in the data active means inhibition above about 32%
GPR151 ag – human GPR151 activation; PathHunter beta-arrestin GPR151 cells, luminescence; activation, % at 11.2 µM; 1% of 650,000 active; in the data active means activation above about 4.9%
MITF primary – blocks human microphthalmia-associated transcription factor | O75030 | AlphaScreen MITF homodimerization, bead proximity signal | inhibition, % at 2.6 µM | AID 1259374 | 0.91% of 650,000 active; in the data active means inhibition above about 50%
Target sequence (O75030 whole entry, looked up): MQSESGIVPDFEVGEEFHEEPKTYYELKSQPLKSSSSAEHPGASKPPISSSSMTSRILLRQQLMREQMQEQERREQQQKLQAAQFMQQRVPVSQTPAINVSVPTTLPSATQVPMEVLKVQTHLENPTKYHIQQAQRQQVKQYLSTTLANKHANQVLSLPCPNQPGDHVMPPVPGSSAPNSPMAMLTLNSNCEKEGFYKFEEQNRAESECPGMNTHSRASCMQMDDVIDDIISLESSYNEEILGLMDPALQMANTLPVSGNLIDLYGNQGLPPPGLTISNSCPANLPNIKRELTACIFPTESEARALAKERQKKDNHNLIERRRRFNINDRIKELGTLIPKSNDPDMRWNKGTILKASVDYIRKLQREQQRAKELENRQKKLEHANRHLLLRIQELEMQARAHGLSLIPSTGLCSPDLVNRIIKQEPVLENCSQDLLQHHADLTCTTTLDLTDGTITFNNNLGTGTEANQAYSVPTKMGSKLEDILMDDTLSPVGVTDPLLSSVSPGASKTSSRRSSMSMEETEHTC
FBW7 act – human FBW7 E3 ligase activation, primary screen; Q969H0; AlphaScreen FBW7–phospho-cyclin E peptide binding, activator screen; normalized activity (activation), % at 26.1 µM; 0.13% of 650,000 active; AID 1259310; in the data active means normalized activity above about 1.9%;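 further: purified mutant Fbw7 with reduced substrate affinity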
Numbers stand for hits; 0 = inactive; ! = not confirmed by another sample. Most compounds without a hit are left out; they make up all but 3.5% or so of the library.

SMILES	TEAD-YAP block	GPR151 ag	MITF primary	FBW7 act
O=C1N[C@@H](Cc2ccc(Cl)cc2)C(=O)N2CCN(Cc3ccccc3)C[C@H]12	0	0	0	0
c1cncc(CNc2nc(Nc3ccc4ncccc4c3)nc3c2ncn3-c2ccsc2)c1	33	0	0	0
C/C(CC(=O)Nc1ccccn1)=N\NC(=O)C1CCCCC1	0	0	0	0
O=C(O)C1Nc2ccc([N+](=O)[O-])cc2C2C=CCC12 (stereo unspecified)	0	0	85	0
COc1cccc(CN2CCN(c3ncccn3)CC2)c1	0	0	0	0
Clc1ccc(-n2cc(-c3ccccc3)c3c(NCc4ccccn4)ncnc32)cc1	0	0	0	0
CNc1ccc(C(O)(C(N)=O)C(F)(F)F)cc1 (stereo unspecified)	0	0	0	0
c1ccc(-c2ccc(CN3CCSCC3)cc2)cc1	0	0	0	0
CCC(CC)NC(=O)c1cc([N+](=O)[O-])ccc1N1CCOCC1	0	0	0	0
NCC(O)c1ccc(O)c(O)c1 (stereo unspecified)	0	0	77!	0
Nc1nc2ccc(OC(F)(F)F)cc2s1	0	0	0	0
Cc1csc(NC(=O)CCN2C(=O)/C(=C/C=C/c3ccccc3)SC2=S)n1	0	0	61	0
CCOc1ccccc1OCC(=O)N/N=C/c1ccc(O)cc1	57.0	0	0	0
O=C(N/N=C/c1ccc(O)cc1O)c1ccc(-c2ccccc2)cc1	45	0	0	0
Cc1cc(NC(=O)C2CC(=O)N(c3ccccc3F)C2)ccc1Br (stereo unspecified)	0	0	0	0
COc1ccc(-c2coc3cc(O)ccc3c2=O)c(O)c1O	0	0	80	0
OC1CCN(c2ccc(Nc3nccc(-c4cncc(N5CCOCC5)c4)n3)cc2)CC1	61.5	0	0	0
Cc1ccc(Oc2ccc(N3C(=O)c4cccc([N+](=O)[O-])c4C3=O)cc2)cc1C	32.7	0	0	0
CCOC(=O)c1ccc(Nc2cc(C)nc(-c3ccccc3)n2)cc1	40	0	0	0
O=C(CC1CCCC1)NCCn1nc(-c2cccs2)oc1=O	0	0	0	0
CN(C)c1cccc(Nc2nccc(Nc3ccc(N4CCOCC4)cc3)n2)c1	39.1	0	0	0
COCCOC(=O)C1=C(C)NC2=C(C(=O)CC(c3cccs3)C2)C1c1cccs1 (stereo unspecified)	0	0	0	0
COc1ccc(N(C(C)C(=O)Nc2cc([N+](=O)[O-])ccc2OC)S(C)(=O)=O)cc1 (stereo unspecified)	50.5	0	0	0
O=C(/C=C/c1cccs1)OCC(=O)c1ccc([N+](=O)[O-])cc1	0	0	0	0
CCc1nc2nc(C)cc(N3CCN(c4ccccc4OC)CC3)n2n1	34	0	0	0
SMILES	TEAD-YAP block	GPR151 ag	MITF primary	FBW7 act
CNC(=O)/C(C#N)=C/c1c(Oc2cccc(C)c2C)nc2c(C)cccn2c1=O	35	0	0	0
CCOC(=O)CNc1ncnc2scc(-c3ccccc3)c12	35	0	0	0
CCc1c(C(=O)N/N=C/c2cccc(OC)c2O)nnn1-c1nonc1N	74.5	0	0	0
CCC1Oc2ccc(C)cc2N(CC(=O)N2c3ccccc3CC2C)C1=O (stereo unspecified)	0	0	0	0
CC(=O)Nc1ccc(-n2c(C)cc(C=C3C(=O)N(C)C(=O)N(C)C3=O)c2C)cc1	0	0	0	0
CCc1ccc(Nc2c(-c3ccccc3)c(=O)c2=O)cc1	56	0	0	0
CC(C)(C)c1ccc(CSc2nsc(SCc3ccc(C(C)(C)C)cc3)c2C#N)cc1	0	0	0	0
Nc1nnc(SCC(=O)N2N=C(c3ccc4ccccc4c3)CC2c2ccccc2)s1 (stereo unspecified)	51	0	0	0
Nc1ccc(S(=O)(=O)O)c2cccc(O)c12	0	0	70.9	0
O=C1CCCN1CCCNc1nc(Nc2ccccc2)nc2c1ncn2-c1ccccc1	39	0	0	0
COc1ccc(-c2cc(C(=O)NN)[nH]n2)cc1	61.6	0	0	0
c1ccc(CNc2cc(-c3ccncc3)nc(-c3ccccn3)n2)cc1	0	0	0	0
Cc1nc(SCc2nnc(-c3ccccc3)o2)c(C#N)c(C)c1C	92.1	0	0	0
CCOc1ccc(-c2cc(C(=O)N/N=C/c3ccccn3)[nH]n2)cc1	33.8	0	0	0
CCOC(=O)/C(C#N)=C/C1=C(N2CCOCC2)C(=C\c2ccccc2)/CC1	0	0	51	0
O=C(c1ccc2cncc(-c3ccccc3)c2n1)N1CCC(O)CC1	50.9	0	0	0
Cc1ccccc1OCC(=O)N/N=C/c1ccc(O)cc1	0	0	0	0
O=C(NCc1ccccc1)/C(=C\C=C\c1ccccc1)NC(=O)c1ccc([N+](=O)[O-])cc1	56	0	0	0
COC(=O)c1ccc(Oc2nc(NC(C)(C)C)nc(SC)n2)cc1	0	0	0	0
CCCN1CCN(c2ncnc3sc(C(=O)N4CCN(c5ccc(OC)cc5)CC4)c(C)c23)CC1	0	0	0	0
O=C1CSC(c2cccc(Cl)c2Cl)N1c1ccc(Cl)c(Cl)c1 (stereo unspecified)	0	0	0	0
COc1ccc(N2CCN(CC(O)COC(C)(C)C)CC2)cc1 (stereo unspecified)	0	0	0	0
CNC(=O)/C(C#N)=C/c1c(Oc2ccc(F)cc2)nc2c(C)cccn2c1=O	0	0	0	0
CC(=O)OCC1OC(Sc2ccc(Cl)cc2)C(OC(C)=O)C(OC(C)=O)C1COC(C)=O (stereo unspecified)	0	0	0	0
Cn1cnc(-c2ccnc(Nc3ccc(N4CCOCC4)cc3)c2)n1	0	0	0	0
SMILES	TEAD-YAP block	GPR151 ag	MITF primary	FBW7 act
O=C1CC(c2ccc3c(c2)OCO3)Sc2nc3ccccc3n21 (stereo unspecified)	75.7	0	0	0
O=S(=O)(c1ccc(Cl)cc1)N1CCN(C2CCN(Cc3ccccc3)CC2)CC1	0	0	0	0
N#Cc1ccsc1NC(=O)/C=C/c1ccccc1Cl	64	0	0	0
Oc1ccc(/C=N/N/C(=N/c2ccccn2)c2ccccn2)c(O)c1	59	0	0	0
Cc1cccc(-n2ncc3c(N4CCCCCC4)ncnc32)c1	74	0	0	0
CCOc1cccc(C2C(C(=O)OCCSCC)=C(C)NC3=C2C(=O)C(C(=O)OC)C(C)C3)c1 (stereo unspecified)	0	0	0	1.9
O=C(/C=C/Nc1ccc(Cl)cc1)c1ccccc1	35	0	0	0
C=CCOc1ccc(C(Nc2ccccn2)c2ccc3cccnc3c2O)cc1 (stereo unspecified)	86	0	55	0
O=C1Nc2ccccc2/C1=N\N=C\c1ccc(O)c(O)c1O	0	0	58.2	0
O=c1c2cc3ccccc3cc2[nH]c(=S)n1CCC1=CCCCC1	0	0	0	0
CC(=O)Nc1ccc(Nc2nc(-c3c(C)nn(C)c3C)nc3c2ncn3-c2ccsc2)cc1	43.9	0	0	0
CCCNc1nc(Nc2ccc(-n3ccnc3)cc2)nc2c1ncn2-c1ccccc1	49	0	0	0

High-throughput results (PubChem BioAssay)
